According to PubChem BioAssay AID652058 (Broad Institute, 2013):
In all, about 1,200 compounds went through this assay and about 870 (72%) were called active. Roughly 3% stayed inconclusive and do not appear here.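 How the source made its calls: active means every test run fits a falling curve whose half-maximal concentration is at most twice the top valid dose; inconclusive means runs disagree, or flat 30 to 70% inhibition, or poor fit; inactive means every run inactive: flat, rising or weaker potency.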 The set was probably picked from earlier hits. A selection follows. Measured potencies and affinities stand elsewhere.

Experiment: ZM109 Env clade C HIV-1 fusion inhibitors, dose response, HeLa effector, CEM target cells, luciferase, cherry-pick (AID 652058);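 further: 0% = neutral control wells and -100% = maraviroc 300 nM wells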
Conditions: HeLa Env/CEM cell fusion, 16-24 h; series mostly up to 35 µM; activity change, negative = inhibition: at the top concentration

Activity change, negative = inhibition, inactive:
COC(=O)Cn1cnc2c(Cl)nc(F)nc21 -2.77%, CCCNC(=O)C[C@@H]1C[C@@H]2c3cc(NC(=O)Cc4ccncc4)ccc3O[C@@H]2[C@H](CO)O1 -1.71%, CN(C)C(=O)C[C@@H]1C[C@H]2c3cc(NS(=O)(=O)c4ccc(F)cc4)ccc3O[C@H]2[C@H](CO)O1 2.15%, CCCNC(=O)C[C@@H]1C[C@@H]2c3cc(NC(=O)CN(C)C)ccc3O[C@@H]2[C@H](CO)O1 -28.8%, O=C(C[C@@H]1C[C@H]2c3cc(NC(=O)C4CCC4)ccc3O[C@H]2[C@H](CO)O1)NCC(F)(F)F -6.6%, CN(C)C(=O)C[C@@H]1C[C@@H]2c3cc(NS(=O)(=O)c4ccc(F)cc4)ccc3O[C@@H]2[C@@H](CO)O1 19.1%, O=C(C[C@H]1C[C@@H]2c3cc(NC(=O)C4CCOCC4)ccc3O[C@@H]2[C@H](CO)O1)NCc1ccccc1 -15.5%, O=C(C[C@H]1C[C@H]2c3cc(NC(=O)C4CCC4)ccc3O[C@H]2[C@@H](CO)O1)NCc1ccc2c(c1)OCO2 52.9% [at 30 µM], CC(=O)OC1c2ccccc2C(=O)N1c1ccccc1C (stereo not drawn) 18.1%, O=C(COC(=O)c1cccc(S(=O)(=O)N2CCOCC2)c1)NCc1ccccc1 86.8%, Cc1ccc(S(=O)(=O)N(C)c2ccc(C(=O)N3CCN(Cc4ccc5c(c4)OCO5)CC3)cc2)cc1 -25.3%, c1ccc(CSc2nnc([C@@H]3CCCN3)o2)cc1 -13.7%, Cc1nnc(SC(=O)N2c3ccccc3Sc3ccccc32)s1 -16.8%, Cc1ccccc1-n1c(=O)c2ccccc2n2cnnc12 15.4%, O=c1c2ccccc2nnn1CSc1nnc(COc2ccc(Cl)cc2)n1Cc1ccco1 -43.6% [at 16 µM], O=C(CNC(=O)c1cccc(-n2cccc2)c1)Nc1ccccc1Br -5.92%, Cc1ccc(S(=O)(=O)N[C@@H]2CC[C@H](CCNC(=O)c3ccccc3F)O[C@H]2CO)cc1 -27.1%, COc1cccc(S(=O)(=O)N[C@H]2CC[C@@H](CCN)O[C@@H]2CO)c1 52.5% [at 16 µM], O=C(NCC[C@@H]1CC[C@@H](NS(=O)(=O)c2ccccc2F)[C@@H](CO)O1)c1ccc(F)cc1 104%, COc1ccccc1S(=O)(=O)N[C@H]1CC[C@H](CC(=O)N2CCN(C)CC2)O[C@H]1CO -11.3%, COc1cc(-c2cc(OC)c(O)c(OC)c2)cc(OC)c1O 4.4%, Cc1ccc(C2Oc3ccccc3C3=C2C(c2cccs2)n2ncnc2N3)cc1 (stereo not drawn) 30.7%, O=C(NCCCN1CCc2ccccc2C1)Nc1ccc(Cl)cc1 -29.2%, O=C(CN1CCCN(Cc2ccc(F)cc2Cl)C1=O)NC1CCCCCCC1 2.63%, CCN(CC)S(=O)(=O)c1cccc(S(=O)(=O)c2cccc(S(=O)(=O)N(CC)CC)c2)c1 2.38% [at 16 µM], CS(=O)(=O)N(Cc1ccc(Cl)cc1)c1ccc(C(=O)NCCC2=CCCCC2)cc1 48.8%, CCCNC(=O)C[C@H]1C[C@H]2c3cc(NC(=O)Cc4ccncc4)ccc3O[C@H]2[C@H](CO)O1 -57.4%, COc1ccc2c3c([nH]c2c1)[C@H](CO)N(C(=O)Nc1cccc(F)c1)CC31CCN(S(=O)(=O)c2ccccc2)CC1 -93.1%, COc1ccc(S(=O)(=O)N[C@@H]2CC[C@@H](CC(=O)NCCc3ccncc3)O[C@@H]2CO)cc1 -19.1%, CCCCOc1ccc(S(=O)(=O)Nc2cccnc2)cc1 -24.9%, CC(=O)c1ccc(S(=O)(=O)N2CCN(c3nc4c(C)c(C)ccc4cc3C#N)CC2)cc1 -2.04%, O=C(Nc1nc2ccccc2[nH]1)c1ccccc1F -7.03%, Cc1ccc(NC(=O)c2ccc(CN3CCc4ccccc4C3)cc2)cc1 45.7%, O=C(Nc1ccc(Cl)cc1)Nc1cccc(C(=O)O)c1 -85.6%, Cc1ccc(NC(=O)c2ccc(OCC3CCCO3)cc2)cc1Cl (stereo not drawn) 225%, O=C(COc1ccc(-n2cnnn2)cc1)Nc1ccc(F)c(F)c1 2.63%, Cn1c(CN2CCCCC2)nc2cc(NC(=O)c3ccc(Cl)cc3)ccc21 39.5%, COC(=O)[C@H](Cc1ccccc1)NC(=O)Cn1cnc(C(=O)Nc2ccc(C)c(C)c2)n1 18.5%
